The results in this text go back to PubChem BioAssay.

This experiment has as its system Chordin-like protein 2 (CHRDL2). The experiment is described as follows: CHRDL2 small-molecule binders, primary screen, biochemical, small-molecule microarray, 635 nm fluorescence (AID 1126).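 Further: printed compound slides probed with Chrdl2 protein at 4 µg/mL for 1 h at 4 C; score merges 667 nm emission intensity with signal to noise over three replicate slides.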 The conditions noted are these: small-molecule microarray binding, fluorescence 635 nm; higher = more signal.
Take `COC(=O)[C@@H]1N=C(c2ccc(OCCCO)cc2)O[C@@H]1C`: the composite z-score was -0.155. Consider `C=C[C@H]1C(C(=O)OCC)=CC[C@@H](c2ccccc2)N1S(=O)(=O)c1ccc(C)cc1`, for which the composite z-score amounted to 0.218. The value for `CC(c1ccccc1)C(O)C1C=CC2C(=O)N(C)C(=O)C2N1Nc1ccccc1` (stereo not given) was -0.826; that for `NC(=O)NCC#Cc1ccc2c(c1)[C@]1(C(=O)N2)[C@H](c2ccccc2OCCO)N2[C@H](c3ccccc3)[C@H](c3ccccc3)OC(=O)[C@H]2[C@@H]1C(=O)NC[C@H](O)c1ccccc1` was -0.501. As for `CCCCC[C@H]1OC[C@@]23C=C(Br)[C@@H](CC12)[C@@]1(CO1)C3=O` (stereo not given in full), the composite z-score is -0.194. The figure for `CCC#CCN(Cc1ccccc1Br)[C@H](/C=C/C1CC1)[C@@H](O)Cc1ccccc1` is -0.784; for `COC(=O)C(CC#Cc1ccc2c(c1)[C@]1(C(=O)N2)[C@H](c2ccc(O)cc2)N2[C@H](c3ccccc3)[C@H](c3ccccc3)OC(=O)[C@H]2[C@@H]1C(=O)NC[C@H](O)c1ccccc1)C(=O)OC` it is 0.294; for `CCCCC(O)C1C=CC2C(=O)N(C)C(=O)C2N1N(c1ccccc1)c1ccccc1` (stereo not given) it is -0.711. As to `O=C1[C@H]2C=C(I)[C@H](C[C@@H]2OCCOCCO)[C@@]12CO2`, the composite z-score worked out at 0.466. The value for `C=CC[C@]1(C(=O)N2CCCCC2)N=C(c2ccc(OCCCO)cc2)O[C@H]1c1ccccc1CN=[N+]=[N-]` was -0.406.

Consider `COC(=O)[C@@]1(Cc2ccc(OC)cc2)[C@H]2c3cc(C(=O)N4CCCC4)n(CCO)c3C[C@H]2CN1C(=O)c1ccccc1`, for which the composite z-score is -0.0307.

Turning to `C=CC[C@]1(C(=O)N2CCOCC2)COC(c2ccc(OCCCO)cc2)=N1`, the composite z-score was found to be 0.191.

As for `CN(C)C(=O)[C@]1(CCC(=O)OC(C)(C)C)N=C(c2ccc(OCCCO)cc2)O[C@@H]1c1ccccc1CN=[N+]=[N-]`, the composite z-score was -1.24. Regarding `CO[C@H]1O[C@H](CO)[C@@H](OC(=O)Nc2ccc3c(c2)OCO3)[C@H](OC(=O)Nc2ccc3c(c2)OCO3)[C@@H]1OC(=O)Nc1ccc2c(c1)OCO2`, the composite z-score stood at 0.12. The value for `C=C[C@@H](OC)[C@H](OC(=O)Nc1ccc(OC)cc1)c1ccc(O)c(F)c1` was 0.746; that for `COC(=O)c1c(CC[C@@H](CO)NC(=O)N[C@@H](C)Cn2cc(-c3ccccn3)nn2)oc(C(C)=O)c1C(=O)OC` was 0.204. `CCCC[C@@H](O)C1=C(COC)C[C@H]2C(=O)N(Cc3ccccc3)C(=O)[C@H]2[C@H]1CO` had a composite z-score of 0.293. Take `CCCN1C(=O)[C@]2(Cc3ccccc31)N=C(c1ccc(OCCCO)cc1)O[C@@H]2c1ccccc1`: the composite z-score was -0.184.

`CCOC(=O)C[C@H]1[C@H](OC(=O)c2ccc(C(=O)c3ccccc3)cc2)[C@@H](NC(=O)C2CCCCC2)c2cc(OCCCO)ccc2N1C(=O)c1ccc2ccccc2n1` had a composite z-score of 0.24. Take `COc1cccc(C)c1NC(=O)O[C@H]1[C@H](OC(=O)Nc2ccc3c(c2)OCO3)[C@@H](OC(=O)Nc2ccc3c(c2)OCO3)[C@@H](OC)O[C@@H]1CO`: the composite z-score is 0.492.

Take `CC(C)(C)OC(=O)COc1cccc(C(=O)CCN2CCOCC2)c1`: the composite z-score worked out at 0.309. The value for `CC(C)NC(=O)[C@@]1(C)c2ccccc2C(=O)N(Cc2ccc(OC(F)(F)F)cc2)[C@H]1c1ccc(CO)cc1` was -1.02; that for `COc1cc2c(cc1O)C(c1cccs1)N(Cc1cc3c(cc1Br)OCO3)CC2` (stereo not given) was 0.417. The figure for `CCCCNC(=O)c1ccc(C#CC(C)(C)C)c(OC(C)=O)c1` is 0.641. The value for `CCCC1(C(=O)OC)C=C2C(=C(C)C(=O)C2C)CN1` (stereo not given) was -0.027; that for `O=C(C1N=C(c2ccc(OCCCO)cc2)N(c2ccccc2)O1)N1CCCCC1` (stereo not given) was 0.165. As to `CCCCN1CC=CC23O[C@@H]4/C=C\CCC(C)OC(=O)C4[C@H]2C(=O)N(CCCO)[C@@H]3C1=O` (stereo not given in full), the composite z-score is -1.38. Turning to `Cc1ccc(S[C@]2(C(=O)NCC(F)(F)F)CC(=O)N(Cc3cc(C(F)(F)F)cc(C(F)(F)F)c3)[C@@H]2c2ccc(CO)cc2)cc1`, the composite z-score is -1.19. The figure for `COC(=O)[C@@]1(Cc2ccc(F)cc2)[C@H]2c3cc(C(=O)N(C)C)n(CCc4ccc(OC)c(Br)c4)c3C[C@H]2CN1C(=O)c1ccccc1` is -0.66. The value for `O=C(NCCN1CCOCC1)[C@@H]1c2ccccc2C(=O)N(Cc2ccccc2Cl)[C@H]1c1ccc(CO)cc1` was -0.761; that for `CCCCCN1CC=CC23O[C@@H]4/C=C\CCCOC(=O)C4[C@H]2C(=O)N(C(C)CO)[C@@H]3C1=O` (stereo not given in full) was -1.14; that for `COc1ccc(CCNC(=O)[C@@H]2c3ccccc3C(=O)N(C3CCCCC3)[C@H]2c2ccc(CO)cc2)cc1` was -0.524.

`C=CCNC(=O)[C@H]1[C@@H]2C(=O)O[C@@H](c3ccccc3)[C@@H](c3ccccc3)N2[C@@H](c2ccccc2OCCO)[C@]12C(=O)N(C(=O)OCCOC)c1ccc(C#CC3(O)CCCCCC3)cc12`: the composite z-score came out at 0.174. The figure for `C#Cc1cc2ccccc2oc1=O` is -2.62; for `CCCC=C(CCC)[C@@H](NS(=O)(=O)CC12CCC(CC1=O)C2(C)C)c1ccc(C(=O)OC)cc1` (stereo not given in full) it is -0.14.
